MCF10A rerep: A quantitative high throughput screen for small molecules that induce DNA re-replication in MCF 10a normal breast cells; MCF 10A DNA re-replication, Hoechst nuclear intensity, 48 h; Potency, µM (doses to about 46.1 µM), hits mostly activators; hit rate 2.9% among 350,000; also: nearly all actives have a fitted effect of over 50% in size
KB-V1 MDR tox: qHTS assay for MDR1-selective chemotherapeutics: Primary screen using the drug-selected MDR subline cells KB-V1; KB-V1 MDR cells viability, CellTiter-Glo, 72 h; Potency, µM (highest dose often 46.1 µM), most hits filed as cytotoxic; hit rate 3.4% among 400,000; AID 1347076, 2019; also: nearly all actives have a fitted effect of over 60% in size
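Cytotoxicity toward P-gp-expressing KB-V1 cells was determined as loss of CellTiter-Glo luminescence after 72 h at 37 degrees C. Compounds were tested in quantitative HTS format across a concentration range, with curves fitted to normalized data.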
SW480 rerep: A quantitative high throughput screen for small molecules that induce DNA re-replication in SW480 colon adenocarcinoma cells; SW480 DNA re-replication, Hoechst DNA content imaging, 48 h; hit rate 1.8% among 340,000; Potency, µM (highest dose often 46.1 µM), usual class: activators; also: nearly all actives have a fitted effect of over 55% in size
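Readout is total intensity of Hoechst-stained nuclei, excited at 405 nm and collected at 500-530 nm. Compound treatment lasted 48 hr at 37 C in 5% CO2 before staining.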
KB-3-1 cytotox: qHTS assay for MDR1-selective chemotherapeutics: Primary screen using the parental adenocarcinoma cell KB-3-1 | hit rate 1.4% among 400,000 | KB-3-1 viability, CellTiter-Glo ATP luminescence, 72 h | AID 1347075, 2019 | Potency, µM (doses to about 46.1 µM), hits mostly cytotoxic; also: nearly all actives have a fitted effect of over 60% in size
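KB-3-1 cells, DMEM (no phenol red) + 10% FBS; compound by pin transfer, 72 h, 37 °C. Readout: CellTiter-Glo luminescence after 10 min. Data normalized, curve-fitted.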
ELG1 repair inh: qHTS screen for small molecules that inhibit ELG1-dependent DNA repair in human embryonic kidney (HEK293T) cells expressing luciferase-tagged ELG1 | hit rate 2.3% among 330,000 | Potency, µM (titrated, usually from 46.1 µM), hits mostly inhibitors | AID 504467, 2011 | HEK293T ELG1-luciferase reporter, luminescence, 16 h; DNA damage induced by 5-fluorouridine; also: nearly all actives have a fitted effect of over 55% in size
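Cells (2,000 per well) received 5-fluorouridine plus test compound or DMSO and were incubated 16 hr at 37 °C, 5% CO2. Luciferase activity was read by luminescence 30 min after ONE-Glo addition; signal suppression marked inhibition of damage-induced ELG1 function.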
A number is an active result; n = inactive; u = inconclusive; x = no result shown; [ ] = remark or other dose. In the library only some 8.1% were active in any assay of this set; here they are far more common. Calls follow the shape of the dose curve; as a rule, active = well fitted curve in the direction sought with a large enough effect; inconclusive = small, poorly fitted or top-dose-only effect, or another doubt; inactive = no such curve, though single readings can be large; an effect the other way counts as inactive or inconclusive.

SMILES	MCF10A rerep	KB-V1 MDR tox	SW480 rerep	KB-3-1 cytotox	ELG1 repair inh
Cc1ccc(NC(=O)N(Cc2cccs2)Cc2cc3cc4c(cc3[nH]c2=O)OCO4)cc1	x	x	x	x	20.6µM
O=C(Nc1ccc(Cl)cc1)c1nc[nH]c1C(=O)NCc1ccccc1	u	16.4µM	n[9.22 µM]	u	n
Cc1cccc(C)c1NC(=O)C(CCc1ccccc1)n1c(=O)c(-c2cc3ccccc3[nH]2)nc2ccccc21 (stereo not given)	x	21µM	x	u	x
COc1cccc(-n2c(-c3ccccc3F)nc3c(cnn3-c3ccc(C)cc3)c2=O)c1	x	n	x	16µM	x
Cc1cc(O)c(C(C[N+](=O)[O-])c2ccc(Cl)cc2)c(=O)o1 (stereo not given)	n	n	n	n	n
CN(C(=O)CSc1nnc(-c2cccs2)n1N)c1ccccc1	n	n	n	n	n
COc1ccc2oc(=O)c(C(=O)Nc3ccccc3C)cc2c1	n	n	n	n	u
O=S(=O)(c1ccc(-c2csc(-c3cccnc3)n2)cc1)N1CCCCC1	n	u	n	n	23µM
COC(=O)c1cc(C(=O)c2cc(Cl)ccc2O)coc1=N	n	n	n	n	n
CCN(CC(=O)Nc1cc(S(=O)(=O)N2CCCCC2)ccc1Cl)Cc1ccccc1	u	u	n	u	n
CCN(CCS(=O)(=O)c1ccc(Cl)cc1)Cc1nc2ccccc2c(=O)[nH]1	n	7.31µM	n	n	u
Cc1cccc(C)c1NC(=O)CN(C)C(=O)c1ccc(-c2cccc(C(F)(F)F)c2)o1	n	n	4.11µM	n	u
COc1cccc(-n2c(SCC(=O)Nc3nc4ccccc4s3)nc3ccccc3c2=O)c1	n	n	n	n	u
CC(C)(C)NC(=S)N/N=C/c1c(Cl)cccc1Cl	n	n	n	n	u
Cc1ccc(C(=O)C(c2ccccc2)N2Cc3ccccc3C2=N)cc1 (stereo not given)	21µM	u	u	u	u
COc1ccc(-n2c(C)nc3c(cnn3-c3ccc(Cl)cc3)c2=O)cc1	n	n	n	u	18µM
CC12CC(O)C3C(CCC4=CC(=O)CCC43C)C1CCC2=CCO (stereo not given)	n	18µM	n	u	x
Cc1ccccc1OCc1nnc(SCc2cc(=O)c3ccc(C)c(C)c3[nH]2)n1C	x	n	x	n	x
COc1ccccc1C(=O)Nc1nc2ccc(S(C)(=O)=O)cc2s1	u	5.8µM	n	n	n
COC(=O)c1nn(-c2ccc(OC)cc2)c(=O)c2c(N)sc(C)c12	n	n	29.1µM	n	n
COc1ccc(C(=O)NC(C(=O)N2CCc3ccccc32)C(C)C)cc1 (stereo not given)	n	8.2µM	n	n	u
COc1ccc(C(=O)N/N=C/c2ccc(OC)c(CSc3ccccn3)c2)cc1	n	n	n	n	u
O=C(c1ccc(Cl)c(S(=O)(=O)N2CCCCCC2)c1)N1CCN(c2ccccc2O)CC1	n	u	n	n	16µM
CC(C)CN1CCC(=O)N(CCO)CC1	n	n	n	n	n
Cc1ccc(/C=C/c2onc(C)c2S(=O)(=O)N2CCC(C(=O)N3CCCCC3)CC2)cc1	n	n	n	n	u
O=C(CSc1nc(-c2ccccc2Cl)ns1)NCc1ccc2c(c1)OCO2	n	n	n	n	n
COc1cc(NC(=O)c2c(C)nn(-c3ccc(F)cc3)c2-n2cccc2)cc(OC)c1	x	n	x	n	x
COc1ccc(C(=O)C(CN2CCOCC2)c2ccccc2)cc1F (stereo not given)	12µM	u	u	u	u
